This is a sample that favours compounds with a hit; in the whole collection about 19% have one here.
DT40 TDP1 CPT = growth inhibition of DT40 Tdp1-/-;hTDP1 cells with camptothecin (screen for TDP1 inhibitors) | chicken DT40 Tdp1-/-;hTDP1 cells + 20 nM CPT, ATP luminescence, 48 h | Potency, µM (highest dose often 46.2 µM), for the others: at the highest dose activity change, negative = growth inhibition, hits mostly inhibitors | actives 12% (n = 420,000); note: potency is the fitted concentration of half-maximal effect; % is set by controls: 0 for no effect and ±100 for the full control effect; nearly all actives have a fitted effect of over 55% in size
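Cell growth measured by CellTiter-Glo luminescence after a minimum 48 h, 37 C compound exposure with 20 nM CPT in Tdp1-knockout DT40 cells stably expressing hTDP1, seeded 400/well; qHTS titration format.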
TDP1 cell noCPT = qHTS for Inhibitors of human tyrosyl-DNA phosphodiesterase 1 (TDP1): qHTS in cells in absence of CPT; AID 686978, 2013; DT40 Tdp1-/- hTDP1 cells, no CPT, ATP luminescence, 48 h; actives 15% (n = 420,000); Potency, µM (series often up to 46.2 µM), inactives show at the highest dose activity change, negative = growth inhibition, most hits filed as inhibitors; note: potency is the fitted concentration of half-maximal effect; % is set by controls: 0 for no effect and ±100 for the full control effect; nearly all actives have a fitted effect of over 55% in size
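Seeded 400 DT40-hTDP1 cells/well (vehicle DMSO, no 20 nM CPT); pinned compounds; ≥48 hr at 37 °C; CellTiter-Glo luminescence as viability measure.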
HepG2 tox = HepG2 cytotoxicity, counter-screen for TGF-b inhibitors | AID 588856 | Potency, µM (titrated, usually from 46.1 µM), inactives show at the top dose activity change, negative = cytotoxicity, usual class: cytotoxic | HepG2 CAGA-GFP viability, ATP luminescence, 18 h | actives 0.76% (n = 410,000); note: potency is the fitted concentration of half-maximal effect
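CellTiter-Glo luminescence gave cytotoxicity after 18 hours at 37 degrees C. The cells were HepG2 CAGA-GFP in 1% FBS DMEM, stimulated with 500 pg/mL TGF-beta after compound addition. %Activity was normalised to no-cell wells (complete cell-killing) and DMSO (no toxicity), and curves were fitted and classified.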
IL1B secr inh = inhibitors of inflammasome signaling (IL-1 beta secretion). activity change, % at 57.5 µM. actives 4.7% (n = 360,000). AID 743279. THP-1 LPS/ATP IL-1B secretion, AlphaLISA, 16 h; stronger effect = lower value; in the data active = activity change below about -50%; inconclusive = mostly about -30% to -49%; note: % is set by controls: 0 for no effect and ±100 for the full control effect
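THP-1 cells pretreated 1 hr with compounds (up to 57.5 uM final), then stimulated with LPS (250 ng/mL final) plus ATP (1.25 mM final); secreted IL-1B measured by AlphaLISA after 16 hr, decreased signal indicating inhibition.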
TGFb SMAD3 inh = TGF-b pathway inhibition; HepG2 CAGA-GFP TGF-b/SMAD3 reporter, GFP fluorescence, 18 h; TGF-beta stimulated, 500 pg/mL final; actives 1.2% (n = 410,000); Potency, µM (top dose mostly 46.1 µM), without a hit: at the top dose activity, negative = inhibition, usual class: inhibitors; AID 588855; note: potency is the fitted concentration of half-maximal effect; % is set by controls: 0 for no effect and ±100 for the full control effect; nearly all actives have a fitted effect of over 65% in size
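GFP signal (ex488/em500-530) from TGF-beta-stimulated HEPG2 CAGA-GFP cells, 500 pg/mL final, 18 h at 37 degrees C in DMEM plus 1% FBS, normalized to unstimulated and DMSO-stimulated controls.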
TDP1 block = inhibitors of human tyrosyl-DNA phosphodiesterase TDP1. recombinant TDP1, AlphaScreen DNA substrate cleavage. Potency, µM (doses to about 130 µM), inactives show top-dose activity change, negative = inhibition, most hits filed as inhibitors. actives 0.28% (n = 350,000); note: potency is the fitted concentration of half-maximal effect; % is set by controls: 0 for no effect and ±100 for the full control effect; nearly all actives have a fitted effect of over 40% in size
Target sequence (Q9NUW8 whole entry, looked up): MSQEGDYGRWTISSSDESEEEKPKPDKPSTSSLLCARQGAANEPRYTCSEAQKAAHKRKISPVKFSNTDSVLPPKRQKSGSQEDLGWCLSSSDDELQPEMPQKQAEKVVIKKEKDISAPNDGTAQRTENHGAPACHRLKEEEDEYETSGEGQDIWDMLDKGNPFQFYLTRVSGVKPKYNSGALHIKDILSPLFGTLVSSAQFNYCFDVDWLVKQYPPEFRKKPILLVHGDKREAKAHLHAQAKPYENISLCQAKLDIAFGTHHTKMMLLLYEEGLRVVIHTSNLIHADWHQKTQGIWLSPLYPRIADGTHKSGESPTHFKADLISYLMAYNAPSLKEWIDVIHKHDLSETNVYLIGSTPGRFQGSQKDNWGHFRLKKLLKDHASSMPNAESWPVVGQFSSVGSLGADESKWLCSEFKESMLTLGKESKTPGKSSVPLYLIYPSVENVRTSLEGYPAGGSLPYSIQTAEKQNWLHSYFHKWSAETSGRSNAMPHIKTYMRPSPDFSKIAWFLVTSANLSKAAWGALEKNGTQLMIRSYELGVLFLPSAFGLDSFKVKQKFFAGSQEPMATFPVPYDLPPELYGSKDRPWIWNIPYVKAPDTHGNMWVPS
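AlphaScreen read-out: signal falls as enzyme removes the 3' tyrosine-FITC from a 5'-biotinylated DNA oligo (15 nM, 5 min, RT). Enzyme was E. coli-made recombinant Tdp1 at 1 nM, exposed to compound for 15 min beforehand; beads 10 ug/ml, 10 min.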
Starred values were filed as active, the others as inactive; ? = inconclusive; · = no result given; [ ] = another dose, or the depositor's remark. Unless noted, calls come from the whole dose curve; as a rule, active = well fitted curve in the direction sought with a large enough effect; inconclusive = small, poorly fitted or top-dose-only effect, or another doubt; inactive = no such curve, though single readings can be large; an effect the other way counts as inactive or inconclusive.

SMILES | DT40 TDP1 CPT | TDP1 cell noCPT | HepG2 tox | IL1B secr inh | TGFb SMAD3 inh | TDP1 block
COc1ccc(C(=S)N2CCN(c3cccc(Cl)c3)CC2)c(OC)c1 | 2.59µM* | 4.11µM* | -27.4% | 50.0 | ? | 2.7%
CC(=O)Nc1cc(-c2ccc(C(=O)N3CCOCC3)cc2)cn2c(-c3ccccc3)cnc12 | ? | ? | -23.0% | -2.2 | 8.9% | ·
Cc1ccc(C)c(NC(=O)CCCn2nc(C)c3sc4ccccc4c3c2=O)c1 | -16.6% | -25.2% | 0.6% | · | ? | 8.6%
Cc1c(-c2nnc(SCC(=O)Nc3ccccc3F)o2)nnn1-c1ccc(F)cc1 | -14.7% | -9.1% | 0.1% | · | 20.1% | 4.1%
CCCCNc1nc(C)nc2c1nc(-c1ccccc1)n2C1CCN(Cc2ccccc2)C1 (configuration not stated) | · | · | · | · | · | 5.7%
COC(=O)c1ccc(OC)c(Cn2c(=O)n(C)c(=O)c3ccccc32)c1 | -10.5% | -26.2% | -2.3% | 24.3 | 3.1% | ·
CN(C)C(=O)c1cccc(-c2cnc3c(NC=O)cc(-c4cccc(F)c4)cn23)c1 | 20.6µM* | 14.6µM* | -18.4% | 2.2 | -24.1% | ·
Cc1ccc2c(CNCCc3ccco3)c(C(=O)O)n(Cc3ccc(F)cc3)c2c1 | 20.6µM* | 25.9µM* | -17.9% | · | ? | 5.1%
Cc1nn(Cc2ccccc2)c(=O)c2nn(-c3ccc(Cl)cc3)c(C)c12 | ? | 20.6µM* | 11.8% | -70.2* | -18.6% | 0.0%
CN(C)C(=O)c1cc2c(c(-c3cccc(-c4ccccc4F)c3)n1)[C@@H](CCO)N(S(C)(=O)=O)C2 | -10.2% | -12.1% | · | 10.7 | · | ·
CC1Sc2ccc(S(=O)(=O)CCC(=O)N3CCN(c4ccccc4)CC3)cc2NC1=O (configuration not stated) | ? | -21.3% | -4.0% | 1.8 | -16.5% | 0.3%
Cc1cc(Cl)ccc1NS(=O)(=O)c1ccc2c(c1)CCN2S(C)(=O)=O | ? | 20.6µM* | -0.6% | · | ? | -1.1%
Cc1noc2ncnc(N3CCN(c4cccc(Cl)c4)CC3)c12 | 16.4µM* | 9.2µM* | 0.4% | -7.9 | ? | 1.8%
CCN(CC)c1ccc(N=Cc2ccc([N+](=O)[O-])o2)cc1 | 5.8µM* | 10.3µM* | -76.6% | -66.8* | -29.5% | 11.0%
Cc1onc(-c2ccccc2Cl)c1C(=O)N1CC(C)CC(C)C1 (configuration not stated) | 14.6µM* | 10.3µM* | -9.8% | 3.8 | 0.0% | ·
O=C(Nc1ccc(F)cc1)c1cccnc1 | 9.2µM* | ? | 8.9% | -0.1 | -3.8% | 2.9%
COc1ccc(C)c2sc(NC(=O)c3ccc(S(=O)(=O)N(C)C)cc3)nc12 | -27.9% | -24.1% | -21.1% | · | -1.0% | 0.0%
Oc1ccc(NC(=S)N=Nc2c(O)[nH]c3ccccc23)cc1 | ? | ? | -15.2% | -65.8* | ? | 8.2%
COC(=O)c1ccc(C(NC(=O)OCc2ccccc2)/C(F)=C/[C@@H](C)C(=O)NC2CCCCC2)cc1 (some centres not stated) | · | · | · | · | · | 6.3%
COc1ccc([C@H]2CC(=O)C=C(c3ccc(-c4ccccc4)cc3)C2)cc1OC | -14.4% | -21.2% | -7.0% | 26.9 | -6.9% | -0.7%
CC(=O)Nc1ccc(CNc2nc3cc(-c4cccc(C(F)(F)F)c4)sc3c(=O)n2C)cc1 | 23.1µM* | 20.6µM* | -24.5% | 19.6 | ? | ·
CC1C(=O)N(Cc2cn(CCC3OCCCO3)nn2)CCS(=O)(=O)N1Cc1ccc(-c2ccccc2)cc1 (configuration not stated) | ? | 16.4µM* | -31.7% | -10.9 | -13.2% | ·
COc1ccc(C)cc1NC(=O)c1sc2nc(C)nc(N3CCOCC3)c2c1C | 5.5% | ? | -0.2% | 15.3 | 4.2% | ·

Source: PubChem (National Center for Advancing Translational Sciences (NCATS))
